Assay results taken from PubChem BioAssay (EPA / NIEHS).
Where “and” joins values, the source holds several entries; their conditions need not be identical. Equal values may be shown once. More than one record can exist for a structure, and the calls need not agree. Calls of active or inactive are those of the source. How the source made its calls: active means hit-call score of the fitted dose curve at least 0.9, where 1 is the maximum; inactive means score below 0.9.

Experiments:
Details in all cases: mRNA level, 48 h; actives raise or lower the signal
[1] = read-out: Cytochrome P450 7A1 (Homo sapiens) (UniProt P22680); test: LTEA_HepaRG_CYP7A1: Life Technologies and Expression Analysis (LTEA) Assay for Cytochrome P450 7A1 (CYP7A1) using HepaRG (AID 2283496)
How it was run: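 HepaRG cells plated 48 h, then switched to serum-free induction medium and exposed in duplicate for 48 h to 8-point half-log series from 100 uM in 0.5% DMSO. CYP7A1 mRNA by qRT-PCR (TaqMan), normalized to ACTB/GAPDH/POLR2A; bidirectional fit versus DMSO.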

[2] = read-out: Glutathione S-Transferase (GSTA2), GSTA2 (gene 2939); test: LTEA_HepaRG_GSTA2: Life Technologies and Expression Analysis (LTEA) Assay for Glutathione S-Transferase (GSTA2) using HepaRG (AID 2283497)
How it was run: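 Human HepaRG cells, plated 48 h, then exposed in serum-free induction medium for 48 h to eight half-log concentrations up to 100 uM in 0.5% DMSO, duplicate. GSTA2 mRNA by qRT-PCR, normalized to ACTB/GAPDH/POLR2A; bidirectional fit versus DMSO.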

[3] = read-out: Glutamate-cysteine ligase catalytic (GCLC), GCLC (gene 2729); test: LTEA_HepaRG_GCLC: Life Technologies and Expression Analysis (LTEA) Assay for Glutamate-cysteine ligase catalytic (GCLC) using HepaRG (AID 2283498)
How it was run: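 Differentiated human HepaRG cells, plated 48 h then switched to serum-free induction medium, were exposed in duplicate for 48 h to 8 half-log concentrations topping at 100 uM in 0.5% DMSO. GCLC mRNA was quantified by qRT-PCR against ACTB, GAPDH and POLR2A.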

[4] = read-out: Glutamate-cysteine ligase regulatory (GCLM), GCLM (gene 2730); test: LTEA_HepaRG_GCLM: Life Technologies and Expression Analysis (LTEA) Assay for Glutamate-cysteine ligase regulatory (GCLM) using HepaRG (AID 2283500)
How it was run: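 Differentiated HepaRG cells exposed 48 h in serum-free induction medium to eight half-log concentrations up to 100 uM (0.5% DMSO). GCLM mRNA by TaqMan qRT-PCR, normalized to ACTB, GAPDH and POLR2A; bidirectional fit versus DMSO.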

[5] = read-out: Glutathione S-transferase M3 (GSTM3), GSTM3 (gene 2947); test: LTEA_HepaRG_GSTM3: Life Technologies and Expression Analysis (LTEA) Assay for Glutathione S-transferase M3 (GSTM3) using HepaRG (AID 2283501)
How it was run: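 GSTM3 transcript levels came from Fluidigm TaqMan qRT-PCR normalized to three housekeeping genes, fitted in both directions against DMSO. HepaRG cultures received chemicals for 48 h in serum-free induction medium (0.5% DMSO), 8 half-log concentrations up to 100 uM, duplicate.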

[6] = read-out: Heat shock 70 kDa protein 1 (HSPA1A), gene 3303; test: LTEA_HepaRG_HSPA1A: Life Technologies and Expression Analysis (LTEA) Assay for Heat shock 70 kDa protein 1 (HSPA1A) using HepaRG (AID 2283502)
How it was run: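 Human HepaRG cells in serum-free induction medium were exposed in duplicate for 48 h to 8 half-log concentrations, highest 100 uM, in 0.5% DMSO. HSPA1A mRNA read by TaqMan qRT-PCR, normalized to ACTB, GAPDH, POLR2A, fitted bidirectionally against DMSO.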

[7] = read-out: Hypoxia-inducible factor 1-alpha (Homo sapiens) (UniProt Q16665); test: LTEA_HepaRG_HIF1A: Life Technologies and Expression Analysis (LTEA) Assay for Hypoxia-inducible factor 1 (HIF1A) Trancription factor using HepaRG (AID 2283503)
How it was run: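 Differentiated HepaRG cells in serum-free induction medium exposed 48 h, in duplicate, to 8-point half-log series from 100 uM in 0.5% DMSO. HIF1A mRNA measured by TaqMan qRT-PCR, normalized to ACTB/GAPDH/POLR2A, fitted bidirectionally versus DMSO.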

[8] = read-out: 3-Hydroxy-3-Methylglutaryl-CoA Synthase 2 (HMGCS2), HMGCS2 (gene 3158); test: LTEA_HepaRG_HMGCS2: Life Technologies and Expression Analysis (LTEA) Assay for 3-Hydroxy-3-Methylglutaryl-CoA Synthase 2 (HMGCS2) using HepaRG (AID 2283504)
How it was run: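 Readout is HMGCS2 transcript by qRT-PCR, housekeeping-normalised (ACTB/GAPDH/POLR2A) and fitted bidirectionally against 0.5% DMSO. Differentiated HepaRG cells received chemicals 48 h, duplicate wells, eight half-log concentrations topping at 100 uM.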

HGF (gene 3082) = test: LTEA_HepaRG_HGF: Life Technologies and Expression Analysis (LTEA) Assay for Hepatocyte Growth Facto (HGF) using HepaRG (AID 2283505)
How it was run: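 HGF transcript was quantified by TaqMan qRT-PCR against three housekeeping genes after 48 h treatment of HepaRG cells. Exposure ran in duplicate over eight half-log steps topping at 100 uM in 0.5% DMSO vehicle.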

[9] = read-out: Insulin Like Growth Factor 1 (IGF1), IGF1 (gene 3479); test: LTEA_HepaRG_IGF1: Life Technologies and Expression Analysis (LTEA) Assay for Insulin Like Growth Factor 1 (IGF1) using HepaRG (AID 2283506)
How it was run: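 Differentiated HepaRG cells in serum-free induction medium, exposed 48 h in duplicate to 8 half-log concentrations up to 100 uM in 0.5% DMSO. IGF1 mRNA by Fluidigm qRT-PCR, normalised to ACTB, GAPDH and POLR2A.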

[10] = read-out: Intercellular Adhesion Molecule 1 (ICAM1), ICAM1 (gene 3383); test: LTEA_HepaRG_ICAM1: Life Technologies and Expression Analysis (LTEA) Assay for Intercellular Adhesion Molecule 1 (ICAM1) using HepaRG (AID 2283507)
How it was run: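 ICAM1 transcript levels measured by qRT-PCR, normalized to three housekeeping genes (ACTB, GAPDH, POLR2A), after 48 h chemical exposure of HepaRG cells. Duplicate eight-point half-log series from 100 uM in 0.5% DMSO; gain or loss fitted against vehicle.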

[11] = read-out: Insulin-like growth factor-binding protein 1 (IGFBP1), IGFBP1 (gene 3484); test: LTEA_HepaRG_IGFBP1: Life Technologies and Expression Analysis (LTEA) Assay for Insulin-like growth factor-binding protein 1 (IGFBP1) using HepaRG (AID 2283508)
How it was run: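 Read-out is qRT-PCR transcript level normalized to three housekeeping genes, fitted in both directions against 0.5% DMSO. Differentiated HepaRG cells received eight half-log concentrations (top 100 uM) in duplicate for 48 h in serum-free induction medium.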

[12] = read-out: Interleukin 6 (IL6), IL6 (gene 3569); test: LTEA_HepaRG_IL6: Life Technologies and Expression Analysis (LTEA) Assay for Interleukin 6 (IL6) using HepaRG (AID 2283509)
How it was run: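 Differentiated human HepaRG cells, plated 48 h then switched to serum-free induction medium, were exposed in duplicate for 48 h to eight half-log concentrations up to 100 uM in 0.5% DMSO. IL6 mRNA measured by qRT-PCR, normalized to ACTB/GAPDH/POLR2A.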

[13] = read-out: Interleukin 6 Receptor (IL6R), IL6R (gene 3570); test: LTEA_HepaRG_IL6R: Life Technologies and Expression Analysis (LTEA) Assay for Interleukin 6 Receptor (IL6R) using HepaRG (AID 2283510)
How it was run: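 Differentiated HepaRG cells, plated 48 h, then exposed in duplicate for 48 h in serum-free induction medium to 8 half-log concentrations (top 100 uM, 0.5% DMSO). IL6R mRNA measured by TaqMan qRT-PCR, normalized to ACTB/GAPDH/POLR2A; bidirectional fit vs DMSO.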

[14] = read-out: Potassium channel subfamily K member 1 (KCNK1), KCNK1 (gene 3775); test: LTEA_HepaRG_KCNK1: Life Technologies and Expression Analysis (LTEA) Assay for Potassium channel subfamily K member 1 (KCNK1) using HepaRG (AID 2283511)
How it was run: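 Differentiated human HepaRG cells in serum-free induction medium were exposed in duplicate for 48 h to 8 half-log concentrations up to 100 uM in 0.5% DMSO. KCNK1 mRNA was measured by TaqMan qRT-PCR, normalized to ACTB, GAPDH and POLR2A, and fitted bidirectionally versus DMSO.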

[15] = read-out: Keratin 19 (KRT19), KRT19 (gene 3880); test: LTEA_HepaRG_KRT19: Life Technologies and Expression Analysis (LTEA) Assay for Keratin 19 (KRT19) using HepaRG (AID 2283512)
How it was run: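 KRT19 transcript measured by TaqMan qRT-PCR, referenced to three housekeeping genes, after HepaRG cells received test chemicals for 48 h. Eight half-log concentrations, top 100 uM, 0.5% DMSO vehicle; increases and decreases both fitted.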

[16] = read-out: JUN Transcription Factor, JUN (gene 3725); test: LTEA_HepaRG_JUN: Life Technologies and Expression Analysis (LTEA) Assay for JUN Transcription Factor using HepaRG (AID 2283513)
How it was run: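 HepaRG cells, 48 h post-plating, exposed 48 h in serum-free induction medium to 8-point half-log series (top 100 uM, 0.5% DMSO), duplicate; mRNA by qRT-PCR (TaqMan, Fluidigm), normalized to ACTB/GAPDH/POLR2A; bidirectional fit vs DMSO.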

[17] = read-out: Lipase C (LIPC), LIPC (gene 3990); test: LTEA_HepaRG_LIPC: Life Technologies and Expression Analysis (LTEA) Assay for Lipase C (LIPC) using HepaRG (AID 2283514)
How it was run: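 Differentiated human HepaRG cells in serum-free induction medium were exposed in duplicate for 48 h to eight concentrations (top 100 uM, half-log steps, 0.5% DMSO). LIPC mRNA was quantified by TaqMan qRT-PCR, normalized to ACTB, GAPDH and POLR2A, with bidirectional fitting versus DMSO.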

[18] = read-out: Lipoprotein lipase (LPL), LPL (gene 4023); test: LTEA_HepaRG_LPL: Life Technologies and Expression Analysis (LTEA) Assay for Lipoprotein lipase (LPL) using HepaRG (AID 2283515)
How it was run: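 Differentiated human HepaRG cells in serum-free induction medium were exposed in duplicate for 48 h to eight half-log concentrations (top 100 uM) in 0.5% DMSO. LPL mRNA was quantified by TaqMan qRT-PCR, normalized to ACTB, GAPDH and POLR2A.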

[19] = read-out: growth arrest and DNA damage 45 (GADD45G), GADD45G (gene 10912); test: LTEA_HepaRG_GADD45G: Life Technologies and Expression Analysis (LTEA) Assay for growth arrest and DNA damage 45 (GADD45G) using HepaRG (AID 2283499)
How it was run: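 GADD45G transcript level by qRT-PCR (housekeeping-normalized: ACTB, GAPDH, POLR2A) after 48 h chemical treatment of a single HepaRG lot in serum-free induction medium; eight-point half-log series up to 100 uM in 0.5% DMSO, duplicates, up- or down-regulation scored.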

Measured: AC50

Chain of Hypoxia-inducible factor 1-alpha (Homo sapiens) (Q16665 whole entry, looked up): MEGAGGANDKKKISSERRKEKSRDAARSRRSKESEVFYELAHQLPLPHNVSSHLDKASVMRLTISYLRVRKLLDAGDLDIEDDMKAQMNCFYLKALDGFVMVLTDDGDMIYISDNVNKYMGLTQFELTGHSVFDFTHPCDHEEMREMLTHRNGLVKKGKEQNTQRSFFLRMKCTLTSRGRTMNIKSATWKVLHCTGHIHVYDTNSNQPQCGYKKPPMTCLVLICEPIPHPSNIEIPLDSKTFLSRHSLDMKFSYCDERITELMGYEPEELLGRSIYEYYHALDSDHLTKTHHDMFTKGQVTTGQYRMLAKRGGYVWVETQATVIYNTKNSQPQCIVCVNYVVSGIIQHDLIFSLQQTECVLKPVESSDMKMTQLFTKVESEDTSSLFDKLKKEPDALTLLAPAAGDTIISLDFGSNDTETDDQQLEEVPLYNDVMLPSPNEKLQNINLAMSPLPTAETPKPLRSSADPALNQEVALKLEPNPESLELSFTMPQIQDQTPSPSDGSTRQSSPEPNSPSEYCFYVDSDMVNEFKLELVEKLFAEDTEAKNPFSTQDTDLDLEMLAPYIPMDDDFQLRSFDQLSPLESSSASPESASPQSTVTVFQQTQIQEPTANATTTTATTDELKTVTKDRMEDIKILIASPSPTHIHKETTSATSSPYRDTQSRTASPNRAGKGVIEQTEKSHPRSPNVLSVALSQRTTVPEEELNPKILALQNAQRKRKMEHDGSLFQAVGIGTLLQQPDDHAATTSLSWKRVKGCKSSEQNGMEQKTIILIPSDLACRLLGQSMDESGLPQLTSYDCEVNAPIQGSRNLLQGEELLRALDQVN

N#Cc1cc(Br)c(O)c(Br)c1
active: [1] 19.1 µM | [2] 22 µM | [3] 10.3 µM | [4] 1.34 µM | [5] 10.7 µM | [6] 10.6 µM | [7] 40 µM | [8] 33.3 µM | HGF (gene 3082) 23.9 µM | [9] 17.4 µM | [10] 69.9 µM | [11] 19.3 µM | [12] 34.5 µM | [13] 19.4 µM | [15] 25.6 µM | [16] 24.2 µM | [17] 23.5 µM
inactive: [14] | [18]

CCCN(CCC)c1c([N+](=O)[O-])cc(S(N)(=O)=O)cc1[N+](=O)[O-]
inactive: [3] | [19] | [4] | [5] | [7] | [8] | HGF (gene 3082) | [9] | [10] | [13] | [14] | [15] | [17] | [18]
active: [2] 91 µM and 68.4 µM and 83.1 µM | [3] 70.9 µM and 83.9 µM | [4] 92 µM | [6] 70.7 µM and 75.6 µM and 50 µM | [7] 94.2 µM and 84.5 µM | [8] 54.1 µM and 73.4 µM | [9] 93.4 µM | [10] 94.8 µM and 85.4 µM | [11] 92.9 µM and 36.6 µM and 78.9 µM | [12] 93.1 µM and 85.4 µM and 91 µM | [13] 68.4 µM and 70 µM | [14] 93.5 µM | [15] 93.8 µM and 72.5 µM | [16] 94.2 µM and 79.3 µM and 74.8 µM | [18] 50 µM

COC(=O)C(C)Oc1ccc(Oc2ccc(Cl)cc2Cl)cc1 (configuration not stated)
inactive: [1] | [3] | [4] | [5] | [6] | [7] | HGF (gene 3082) | [9] | [10] | [11] | [12] | [13] | [14] | [16] | [17]
active: [2] 74.4 µM | [8] 17.5 µM | [15] 77 µM | [18] 27.6 µM
